# Screens deposited in PubChem BioAssay by National Center for Advancing Translational Sciences (NCATS).
# 3T3 cytotox: cytotoxic compounds in NIH 3T3 cells; NIH 3T3 viability, CellTiter-Glo ATP luminescence, 48-72 h; AID 1345082; Potency, µM (titrated, usually from 96.7 µM), without a hit: at the top dose activity change, negative = cytotoxicity, usual class: inhibitors; hit rate 4.3% among 94,000; note: nearly all actives have a fitted effect of over 55% in size
#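 NIH 3T3 cells at 400 cells/well received 23 nL of compound by pintool and were incubated 48 or 72 h at 37 °C. Viability was read as ATP-coupled CellTiter-Glo luminescence.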
# HEK cytotox: HEK 293 cell cytotoxicity. HEK 293 viability, ATP luminescence (CellTiter-Glo), 48-72 h. Potency, µM (series often up to 115 µM), for the others: at the highest dose activity change, negative = cytotoxicity, actives largely listed as inhibitors. hit rate 6.6% among 94,000. AID 1345083; note: nearly all actives have a fitted effect of over 60% in size
#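 250 HEK 293 cells/well; compound by pintool; incubated 48 or 72 hr at 37 degree Celsius; CellTiter-Glo added, 10 min RT, luminescence imaged.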
# NPR1 antag: human Npr1 receptor antagonism. HEK293 hNpr1 GloSensor cGMP, ANP-stimulated luminescence. Potency, µM (titrated, usually from 46.3 µM), inactives show top-dose activity change, negative = inhibition, usual class: inhibitors. hit rate 1.6% among 76,000; calls by dose curve; note: nearly all actives have a fitted effect of over 60% in size
#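 HEK293 cells stably expressing human Npr1 and cGMP GloSensor pGS-40F, loaded 2 h with 2% GloSensor reagent, given compound 30 min at room temperature. Luminescence read before and 20 min after 0.1 nM hNppA.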
# GPT2 inh: GPT2 alanine aminotransferase inhibition. Q8TD30. Recombinant GPT2, coupled pyruvate oxidase/HRP Amplex Red fluorescence. Potency, µM (top dose mostly 57.7 µM), inactives show top-dose activity change, negative = inhibition, most hits filed as inhibitors. hit rate 0.25% among 100,000; note: nearly all actives have a fitted effect of over 60% in size
# Target sequence (Q8TD30 whole entry, looked up): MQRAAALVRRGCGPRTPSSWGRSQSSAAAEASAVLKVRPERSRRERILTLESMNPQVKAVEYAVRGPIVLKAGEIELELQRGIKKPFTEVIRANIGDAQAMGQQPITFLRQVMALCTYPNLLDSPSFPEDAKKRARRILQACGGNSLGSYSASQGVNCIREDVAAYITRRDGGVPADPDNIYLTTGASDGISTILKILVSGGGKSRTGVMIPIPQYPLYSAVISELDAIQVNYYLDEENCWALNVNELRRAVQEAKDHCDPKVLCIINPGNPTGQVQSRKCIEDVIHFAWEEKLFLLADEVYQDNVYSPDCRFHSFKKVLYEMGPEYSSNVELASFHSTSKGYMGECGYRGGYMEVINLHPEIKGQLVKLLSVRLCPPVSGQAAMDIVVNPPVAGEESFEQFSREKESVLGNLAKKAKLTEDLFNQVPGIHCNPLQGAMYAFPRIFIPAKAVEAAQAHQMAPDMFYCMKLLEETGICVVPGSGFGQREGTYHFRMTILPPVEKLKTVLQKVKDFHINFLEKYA
#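 GPT2 10ng/uL, a-KG 250uM, L-Ala 2mM, HEPES pH7.5 + 0.0001% Tween; 30 min RT. Then Amplex mix (PO/HRP/ThPP), 30 min RT dark, fluorescence. AOA 50uM used as positive control.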
# FLuc inh: inhibitors of firefly (Photinus pyralis) luciferase; P08659; purified P. pyralis luciferase, luminescence, biochemical; Potency, µM (top dose mostly 115 µM), usual class: inhibitors; hit rate 2.5% among 76,000; AID 1347043; note: nearly all actives have a fitted effect of over 65% in size
#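 Purified P. pyralis luciferase (10nM final) in 50mM Tris acetate pH 7.5, 10mM Mg acetate, 0.01% Tween-20, 0.05% BSA with 10uM D-luciferin and 10uM ATP. Compounds titrated qHTS. Luminescence imaged on CCD.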
# Numbers without * were called inactive; i = inactive; ? = inconclusive; nt = no result shown; ! = repeats disagree; [ ] = another dose, or the depositor's remark. A selection: hits, their analogues and other compounds. The true share with any hit is near 10%. Unless noted, calls come from the whole dose curve; as a rule, active = well fitted curve in the direction sought with a large enough effect; inconclusive = small, poorly fitted or top-dose-only effect, or another doubt; inactive = no such curve, though single readings can be large; an effect the other way counts as inactive or inconclusive. % is set by controls: 0 for no effect and ±100 for the full control effect; potency is the fitted concentration of half-maximal effect.
SMILES,3T3 cytotox,HEK cytotox,NPR1 antag,GPT2 inh,FLuc inh
c1ccc(-c2nc3ccncc3[nH]2)nc1,?,44.7µM*!,8.2%[70.6 µM],0.5%[88.5 µM],i
CCCNC(=O)NC[C@@H]1C=C(C)[C@H](Cc2nc3ccccc3[nH]2)C[C@H]1C(C)C,35.5µM*,100µM*,?,1.8%[88.5 µM],i
Cc1cccc(-c2nc3ccc(C(=O)NC4CC4)cc3o2)n1,?,44.7µM*,nt,-3.8%,nt
Cc1cccc(S(=O)(=O)N2CCC(Oc3ncccc3C(=O)N3CCOCC3)C2)c1 (centres undefined),2.3%,0.2%,4.4%,i,i
O=C(NCC1CC1)c1cn2cc(-c3cccc(C(F)(F)F)c3)sc2n1,-27.8%,?,nt,-2.2%,nt
Cn1ccc2c(C(=O)NCc3cccnc3)nc(-c3ccc(F)cc3)cc21,?,100µM*,-23.6%[70.6 µM],-7.5%[88.5 µM],i
COc1ccccc1-c1noc(CCC(=O)N2CCC(Cc3noc(C)n3)CC2)n1,-20.4%,-24.7%,-1.8%,3.5%,i
CCOc1ccc(CC(=O)NC2CCN(c3cc(-c4cccs4)[nH]n3)C2)cc1 (centres undefined),15.8µM*,44.7µM*,0.0%,?,i
Cc1nc2c(c(-c3ccc(Cl)cc3)n1)CCN(C(=O)c1ccc(C(F)(F)F)cc1)CC2,?,?,-1.8%,i,i
Cn1cc(-c2ccccc2Oc2ccccc2)c2nc(CO)cn2c1=O,?,-20.7%[172 µM],-0.2%[70.6 µM],-18.6%[88.5 µM],i
COCCN1CCOC2(CCN([S+](=O)([O-])c3cccc(C)c3)CC2)C1=O,89.1µM*,1.0%[172 µM],-0.6%[70.6 µM],-5.9%[88.5 µM],i
CC(C)C(=O)N1CCC2(CC1)CC(C(=O)N1CCOCC1)N(C)C2 (centres undefined),-15.7%,-2.1%,nt,i,nt
O=C(c1ccc[nH]1)N1CCCC(n2cc(-c3nc(-c4ccccc4)no3)nn2)C1 (centres undefined),?,?,?,i,?
Cc1ncc2c(c1CNC(=O)c1cc(C(C)C)n3ncnc3n1)CCNC2,4.9%,i,2.2%,i,i
COc1ccc(C(=O)N2CCc3nc(-c4ccccc4)nc(-c4ccc(OC)cc4)c3C2)cc1,-31.7%,?,2.4%,i,i
Cc1cc(CN(C)c2cc(C3CC(N)C3)nc(N)n2)no1 (centres undefined),i,0.9%,-12.7%,-6.6%,i
Cc1ccc(-c2cccc(CN3CCCC3C(=O)NC3CCCCC3)c2)cc1Cl (centres undefined),-22.6%,-25.0%,nt,nt,nt
O=C(NC1CC1)C1COC2(CCN(C(=O)c3ccc(F)cc3)CC2)N1C(=O)c1cccc(F)c1 (centres undefined),?,-0.5%,3.7%,2.3%,i
Cc1cc(=O)n(CC(=O)Nc2cc(Cl)ccc2C)c(N(C)Cc2ccccc2)n1,?,25.1µM*,-2.6%,-9.3%,i
CCn1c(CO)nnc1C1CC(NC(=O)c2cnn3cc(C)cnc23)C1 (centres undefined),1.0%,-2.4%,5.1%,3.0%,i
COCCn1c(C)cc(C(=O)N2CCc3nn(CCOC)c(=O)n3CC2)c1C,i,i,-1.1%,i,i
CNC(=O)c1cc(C2CC2)nc2c1c(C1CCN(C(=O)Cc3ccccc3)CC1)nn2C,-20.8%,89.1µM*,nt,nt,nt
Cc1ccc(-c2cn3c(n2)CO[C@@H](CNC(=O)c2ccc(Cl)cc2)C3)cc1,?,?,?,-8.2%[88.5 µM],39.8µM*
c1cc(-c2n[nH]c(CNC3CCC4(CCNCC4)CC3)n2)ccn1,-6.7%,-1.4%,10.6%,i,i
N#Cc1cccc(NC(=O)Cn2cccc2-c2nc(-c3ccccc3)no2)c1,0.8%,-1.6%,-11.2%,i,i
SMILES,3T3 cytotox,HEK cytotox,NPR1 antag,GPT2 inh,FLuc inh
NC(=O)c1ccc(NC(=O)c2cc3n(n2)CC(c2ccc(Br)cc2)OC3)cc1 (centres undefined),?,35.5µM*,?,i,i
CN1c2cc(C(=O)Nc3ccc(Br)cc3)ccc2C(=O)N2CCCCCC21 (centres undefined),?,35.5µM*,-28.0%,i,?
COc1ccc(NC(=O)c2ccc3nc(-c4ccccn4)oc3c2)cc1,-38.5%,25.1µM*,nt,-3.5%,nt
COCC(=O)N[C@H]1CC[C@]2(C)CC[C@@H]3[C@H](OC(=O)[C@H]3C)[C@H]2[C@@H]1C,-8.5%[174 µM],-2.7%[172 µM],-1.7%[70.6 µM],i,i
O=C(c1nc2c(o1)CCN(Cc1cc(F)ccc1F)CC2)N1CCOCC1,-22.4%[138 µM],?,0.7%[70.6 µM],3.7%[88.5 µM],i
Cc1ccccc1-c1cnc2n[nH]c(-c3ccc4c(c3)OCO4)c2n1,25.1µM*,44.7µM*,-17.8%[70.6 µM],?,i
COCCCNC(=O)c1cnc2n[nH]c(-c3ccccc3)c2n1,?,100µM*,-6.3%[70.6 µM],?,i
CC(=O)Nc1ccc(C(=O)NC[C@@H]2C=C(C)[C@H](Cc3nnc(-c4ccccc4F)o3)C[C@H]2C(C)C)cc1,?,28.2µM*,-4.0%,-6.9%,i
